Format in all cases: functional
Experiment [1] concerns Plasmodium falciparum. Description: GSK_TCMDC: Inhibition of Plasmodium falciparum 3D7 in whole red blood cells, using parasite LDH activity as an index of growth. Test compounds present at 2uM.
The test system of experiment [2] is Plasmodium falciparum. The experiment in a line: GSK_TCMDC: Inhibition of Plasmodium falciparum Dd2 in whole red blood cells, using parasite LDH activity as an index of growth. Test compounds present at 2uM.
Another experiment deals with HepG2. Description: GSK_TCMDC: Percent inhibition of human HepG2 cell line. Test compounds present at 10uM.

From ChEMBL document CHEMBL1157539, “Thousands of chemical starting points for antimalarial lead identification” (Nature, 2010) come the findings set out here.

`O=C(Nc1ccc(N2CCCCC2)c(Cl)c1)c1nc[nH]n1`: the Inhibition was determined as 93% in the experiment on Plasmodium falciparum [1], 93% in the experiment on Plasmodium falciparum [2] and 0% in the experiment with HepG2.
With `Cc1ccccc1C1CCN(C2CCC(NC(=O)c3cc4cc(Cl)ccc4o3)CC2)CC1` (stereo not given), the Inhibition in the experiment on Plasmodium falciparum [1] is on record as 89%; with Plasmodium falciparum [2] it was 30%; with HepG2, 22%.
The like results for `O=C(Nc1cccc(-c2cccc(-c3nc4cc(C(F)(F)F)ccc4[nH]3)c2)c1)c1c[nH]cn1` were, in that order, 100%, 100% and 14%.
On to `Cn1cc(CCNc2ccnc(N3CCC(c4ncc[nH]4)CC3)n2)c2ccccc21`, for which the figures for the Inhibition in the experiment on Plasmodium falciparum [1], in the experiment with Plasmodium falciparum [2] and with HepG2 were 92%, 5% and 12%, respectively.
For `CN(C)CCCNc1c2ccccc2nc2ccccc12`, in that order: 91%, 4% and 31%.
Take `Fc1ccccc1C=NN=c1cc[nH]c2ccc(C(F)(F)F)cc12`: the Inhibition with Plasmodium falciparum [1] is 100%; in the experiment with Plasmodium falciparum [2] it was 61%; in the experiment on HepG2 it was 5%.
For `Nc1cc(-c2cc3c(OCc4ccccc4)cccc3[nH]2)ccn1`, in that order: 85%, 15% and 23%.
As to `O=C(NCCCCN1CCC(c2ccc3c(c2O)CCCC3)CC1)c1ccc(-c2ccc(Cl)cc2)cc1`, the results for the Inhibition in the experiment on Plasmodium falciparum [1], with Plasmodium falciparum [2] and in the experiment with HepG2 were 98%, 72% and 97%, respectively.
For `CCS(=O)(=O)N1CCN(c2nc(-c3ccccc3)nc(COC)c2Cc2ccccc2F)CC1`, the Inhibition is 82% in the experiment with Plasmodium falciparum [1], 34% in the experiment on Plasmodium falciparum [2] and 0% with HepG2.
The like results for `Cc1cc(NCC(c2ccccc2)c2ccccc2)nc(NCc2ccc(C(F)(F)F)cc2)n1` were, in that order, 100%, 79% and 29%.
Turning to `CS(=O)(=O)c1ccc2nc(NC(=O)c3csnn3)sc2c1`, the Inhibition in the experiment on Plasmodium falciparum [1] amounted to 90%; in the experiment on Plasmodium falciparum [2] it was 95%; in the experiment on HepG2, 3%.
The like results for `CCCCCCNC(=N)c1ccc2[nH]c(-c3ccc(O)cc3)nc2c1.Cl` were, in that order, 100%, 99% and 0%.
Consider `COc1ccc(CNC2CCN(C)CC2)cc1-c1ccc(S(=O)(=O)NC2CCC2)c(C)c1.O=C(O)C(F)(F)F`, for which the figures for the Inhibition with Plasmodium falciparum [1], with Plasmodium falciparum [2] and in the experiment with HepG2 were 100%, 96% and 24%, respectively.
For `COc1cc(Cc2cnc(N)nc2N)ccc1OCc1ccc(-c2csnn2)cc1`, in that order: 97%, 0% and 33%.
The like results for `CCN(CC)CCN(Cc1ccc(-c2ccc(C(F)(F)F)cc2)cc1)C(=O)Cn1cc(CCCc2cccc(F)c2F)c(=O)c2ccccc21.O=C(O)C(O)C(O)C(=O)O` were, in that order, 89%, 20% and 13%.
For the compound `O=C(Nc1ccccc1Oc1ccccc1)NC1CCN(c2ccnc3cc(Cl)ccc23)C1.O=C(O)C(F)(F)F` (stereo not given), the values for the Inhibition with Plasmodium falciparum [1], with Plasmodium falciparum [2] and with HepG2 were 99%, 74% and 0%, respectively.
Turning to `c1ccc(CNc2cc(-c3ccccn3)nc(-c3ccccn3)n2)cc1`, the Inhibition was found to be 84% in the experiment on Plasmodium falciparum [1], 89% in the experiment on Plasmodium falciparum [2] and 88% in the experiment on HepG2.
Take `COc1cc(C)nc2ccc(NC(=O)Nc3ccc([N+](=O)[O-])cc3C)cc12`: the Inhibition in the experiment on Plasmodium falciparum [1] was 90%; in the experiment with Plasmodium falciparum [2] it was 52%; with HepG2, 10%.
The like results for `OC(CNc1ccnc(Nc2ccccc2)n1)c1cccc(C(F)(F)F)c1` (stereo not given) were, in that order, 100%, 61% and 16%.
For `CCOC(=O)c1c(C)noc1Nc1ccc(OC)cc1`, in that order: 99%, 0% and 0%.
For `CON(C)C(=O)[C@@H](CCCCNC(=O)OCc1ccccc1)NC(=O)OC(C)(C)C`, in that order: 98%, 0% and 5%.
With `Nc1nccc2ccc(OC3CCCCC3)cc12.O=CO`, the Inhibition is recorded as 98% in the experiment with Plasmodium falciparum [1], 41% with Plasmodium falciparum [2] and 24% with HepG2.
As to `O=C(O)C(=O)O.c1ccc(C2CCC(N3CCC(N4CCCC4)CC3)CC2)cc1` (stereo not given), the results for the Inhibition in the experiment with Plasmodium falciparum [1], with Plasmodium falciparum [2] and with HepG2 were 100%, 46% and 9%, respectively.
For the compound `CN1CCN(Cc2ccc(-c3ccc4c(Nc5ccc(Cl)cc5F)ccnc4c3)o2)CC1`, the Inhibition with Plasmodium falciparum [1] amounted to 100%; in the experiment with Plasmodium falciparum [2], 100%; in the experiment on HepG2, 47%.
As for `Br.CCCCc1ccc(CCNCCCCCCNCCc2ccc(O)c(O)c2)cc1`, the Inhibition with Plasmodium falciparum [1] stood at 100%; in the experiment on Plasmodium falciparum [2], 0%; with HepG2, 45%.
The like results for `COc1ccc2nc(-c3ccccc3)cc(NCCN(C)C)c2c1` were, in that order, 100%, 23% and 0%.
For `O=C(CC1NC(=O)c2ccccc21)Nc1ccc(-c2ccc(-c3nc4cc(C(F)(F)F)ccc4[nH]3)cc2)cc1` (stereo not given), in that order: 87%, 70% and 39%.
For `N#Cc1ccc(-c2ccc(C(=O)NC3CCN(CCN4CCC(c5cn(CCOC6CCCCO6)c6ccccc56)CC4)CC3)cc2)cc1` (stereo not given), in that order: 99%, 86% and 48%.
For `CC(C)CNCc1ccc(-c2cccc(CNc3ccc4ncccc4c3)c2)cc1.O=C(O)C(F)(F)F`, the Inhibition turned out to be 96% in the experiment on Plasmodium falciparum [1], 31% with Plasmodium falciparum [2] and 29% with HepG2.
For `COC(=O)CCCCOc1cc(Cc2cnc(N)nc2N)cc(OC)c1OC`, in that order: 97%, 0% and 0%.
The like results for `O=C(Cc1ccc(NC(=O)c2ccc(O)c(-c3cccc([N+](=O)[O-])c3)c2)cc1)NCCN1CCCCC1` were, in that order, 89%, 3% and 4%.
The like results for `CCN(C)c1cc(C(=O)N[C@@H](Cc2ccccc2)[C@H](O)CNC(C)(C)c2cccc(OC)c2)cc(N2CCCC2=O)c1` were, in that order, 100%, 81% and 0%.
For the compound `Cc1cc(NC(=O)Nc2ccc3nccc(N4CCN(C)CC4)c3c2)ccc1Br`, the Inhibition with Plasmodium falciparum [1] turned out to be 100%; in the experiment with Plasmodium falciparum [2], 100%; with HepG2, 31%.
Turning to `Cc1ccccc1C1CCN(C2CCC(NC(=O)/C=C/c3cccc(F)c3F)CC2)CC1` (stereo not given), the Inhibition amounted to 89% in the experiment with Plasmodium falciparum [1], 45% with Plasmodium falciparum [2] and 57% in the experiment on HepG2.
The like results for `Cl.O=C(Nc1ccc(SC(F)(F)F)cc1)Nc1ccnc2ccccc12` were, in that order, 95%, 42% and 26%.
In the case of `Cc1cccc(Nc2nc(N)c3ccccc3n2)c1.Cl`, the figures for the Inhibition with Plasmodium falciparum [1], with Plasmodium falciparum [2] and in the experiment with HepG2 were 99%, 49% and 1%, respectively.
The like results for `Cc1ccc(C2CCN(CCCCNC(=O)c3ccc(-c4ccc(C(F)(F)F)cc4)cc3)CC2)c(O)c1` were, in that order, 100%, 49% and 92%.
As to `COc1ccc2nccc(N/N=C/c3ccccc3[N+](=O)[O-])c2c1`, the Inhibition in the experiment on Plasmodium falciparum [1] worked out at 100%; in the experiment with Plasmodium falciparum [2] it was 100%; in the experiment on HepG2, 67%.
In the case of `CC(C)(C)NCC(O)COc1ccc(Cl)cc1C1=NNC(=O)CC1.Cl` (stereo not given), the Inhibition in the experiment on Plasmodium falciparum [1] was found to be 96%; in the experiment on Plasmodium falciparum [2], 0%; with HepG2, 6%.
The like results for `Cc1cccc(-c2ccc(NC(=O)Nc3ccc4nccc(N5CCN(C)CC5)c4c3)cc2C)n1.Cl` were, in that order, 100%, 95% and 4%.
The like results for `CCCCCCOc1ccccc1C(=O)NCCOc1ccc(Cl)cc1` were, in that order, 84%, 37% and 16%.
For `O=C(Nc1cccc(OC2CCN(Cc3ccc(F)cc3)CC2)c1)c1ccc(C(F)(F)F)cc1.O=C(O)C(F)(F)F`, in that order: 94%, 6% and 28%.
As for `COc1ccc(NC(=O)Nc2ccc(-c3ccccc3)cc2)cc1Cn1nc(Cl)c(N2CCCNCC2)cc1=O.O=C(O)C(F)(F)F`, the figures for the Inhibition in the experiment with Plasmodium falciparum [1], in the experiment with Plasmodium falciparum [2] and in the experiment on HepG2 were 100%, 84% and 18%, respectively.
The like results for `COc1cccc(O)c1CN1CCC2(CCCN(Cc3ccc(F)cc3)C2)C1` (stereo not given) were, in that order, 98%, 72% and 21%.
In the case of `OC(c1ccccc1)C1CN(Cc2ccccc2)CCC1(O)c1ccccc1` (stereo not given), the Inhibition in the experiment on Plasmodium falciparum [1] was 91%; in the experiment on Plasmodium falciparum [2], 82%; in the experiment on HepG2 it was 4%.
In the case of `Cc1[nH]c(C)c(-c2ccc(-c3ccc(C(F)F)cc3)nc2)c(=O)c1Cl`, the Inhibition in the experiment on Plasmodium falciparum [1] is 97%; in the experiment on Plasmodium falciparum [2], 96%; with HepG2, 0%.
For `c1ccc(-c2cccc(-c3ccccn3)n2)nc1` [TERPYRIDINE], in that order: 98%, 99% and 45%.
The like results for `COCCCNc1sc(S(=O)(=O)c2ccccc2)nc1S(=O)(=O)c1ccc(Cl)cc1` were, in that order, 95%, 87% and 0%.
As to `O=C(C=Cc1ccc(Cl)c(Cl)c1)NCCCCCN1CCCC(CCCNS(=O)(=O)c2cccc3cccnc23)C1` (stereo not given), the Inhibition turned out to be 96% with Plasmodium falciparum [1], 16% in the experiment with Plasmodium falciparum [2] and 37% in the experiment with HepG2.
For `Cl.Nc1nc(N)c2c(ccc3c2cnn3S(=O)(=O)N2CCCC2)n1`, in that order: 93%, 3% and 70%.

A word on the Inhibition: it is the drop in the measured response relative to a control, in per cent.
